Here are results for seven compounds from PubChem BioAssay (Tox21).

Experiment [1] is described as follows: Nuclear factor erythroid 2-related factor 2/antioxidant responsive element (Nrf2/ARE) small molecule agonists: luciferase reporter gene qHTS assay in human keratinocytes (AID 1919969). Also: nearly all actives have a fitted effect of over 35% in size.
The target of experiment [2] is Gonadotropin-releasing hormone receptor (Homo sapiens) (UniProt P30968). In words: Human gonadotropin-releasing hormone receptor (GnRHR) small molecule agonists, calcium flux assay in GnRHR-HEK293 cells (AID 1920063). Also: nearly all actives have a fitted effect of over 35% in size. In short, it runs like this: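 Intracellular calcium rise is the read-out: engineered human GnRHR HEK293 cells, dye-loaded, are exposed to DMSO-dissolved compounds and fluorescence at Ex/Em 480/540 is tracked for 3 min.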

The target in experiment [3] is KiSS-1 receptor (Homo sapiens) (UniProt Q969F8). In words: Human kisspeptin (KISS1R) small molecule agonists, calcium flux assay in KISS1R-HEK293 cells (AID 1920064; active = well fitted activation curve with a large enough effect in the repeat runs). In short, it runs like this:
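Concentration-response testing used 15 concentrations in triplicate on human KISS1R-expressing HEK293 cells. Calcium-dependent fluorescence (Ex/Em 480/540) was followed kinetically for 3 min after compound transfer.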

Experiment [4] in a line: G protein-coupled receptor (GPCR) small molecule agonists, calcium flux assay: HEK293 wild type cell line counter screen (AID 1920065). In short, it runs like this: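 Fluorescence intensity signals activation. After overnight (18 h) culture and a 1 h calcium dye load at 37 C, compounds are added by pin tool and the plate read at 480/540 nm for 3 min in 1 s steps.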
Experiment [5] in a line: p53 small molecule agonists, cell-based qHTS assay with human liver microsomes (AID 1963577).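 Also: p53 response element beta-lactamase reporter cells with liver microsomes plus NADPH.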 An outline of the steps:
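HLM-supplemented p53RE-bla reporter assay: 16 h compound exposure at 37 C, microsomes and NADPH each 0.5 mg/mL final, read by fluorescence intensity.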

The nature of experiment [6]: p53 small molecule agonists, cell-based qHTS assay with rat liver microsomes (AID 1963578). In short, it runs like this: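 Quantitative HTS of the Tox21 10K library: p53RE-bla cells, rat liver microsomes plus NADPH at 0.5 mg/mL final each, 16 h at 37 C, beta-lactamase fluorescence detection.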
Experiment [7] in a line: p53 small molecule agonists, cell-based qHTS assay with human liver microsomes: qHTS cell viability counter screen (AID 1963579). Also: nearly all actives have a fitted effect of over 45% in size. An outline of the steps:
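Viability of p53RE-bla cells is measured as CellTiter-Glo luminescence following a 16 h, 37 C incubation with compound, liver microsomes from human donors and NADPH.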

A short description of experiment [8]: p53 small molecule agonists, cell-based qHTS assay with rat liver microsomes: qHTS cell viability counter screen (AID 1963580). Also: nearly all actives have a fitted effect of over 45% in size. In short, it runs like this:
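Luminescent ATP readout (CellTiter-Glo, 30 min at room temperature) reports viability of p53RE-bla HCT-116 cells after 16 h at 37 C with test compounds under metabolic activation by rat liver microsomes and NADPH at 0.5 mg/mL final each.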

The nature of experiment [9]: p53 small molecule agonists, cell-based qHTS assay: qHTS cell viability counter screen (AID 1963581). Also: nearly all actives have a fitted effect of over 45% in size. An outline of the steps:
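Luminescence from CellTiter-Glo, reflecting ATP content, serves as the cytotoxicity measure; it is taken after the 2 h reporter substrate step in HCT-116 p53RE-bla cells dosed for 16 h at 37 C.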

A short description of experiment [10]: p53 small molecule agonists, cell-based qHTS assay (AID 1963582; active = well fitted activation curve with a large enough effect in the signal ratio in the repeat runs, not every such curve was filed as active; the % refers to the signal ratio). An outline of the steps: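 After plating, p53RE-bla cells sat 5 h in the incubator; compounds or DMSO vehicle were pinned in; a 16 h incubation at 37 C followed; FRET substrate was added and, 2 h later at RT, fluorescence was measured.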
Experiment [11] has as its target 5-hydroxytryptamine receptor 2A (Homo sapiens) (UniProt P28223). In words: 5-hydroxytryptamine receptor 2A (HTR2A) small molecule antagonists, cell-based qHTS assay (AID 1963586). Also: nearly all actives have a fitted effect of over 45% in size. In short, it runs like this: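 CHO cells stably expressing human HTR2A were plated for 18 h at 37 C, then loaded with calcium dye for 1 h. Compounds were preincubated 5 min at room temperature before DOI (4 nM solution) was added. Kinetic fluorescence was read for 3 min.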

For experiment [12], the target named is Muscarinic acetylcholine receptor M1 (Homo sapiens) (UniProt P11229). In words: Cholinergic receptor muscarinic 1 (CHRM1) small molecule agonists, cell-based qHTS assay (AID 1963589). Also: nearly all actives have a fitted effect of over 35% in size. In short, it runs like this:
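Fluorescent calcium dye reports M1 activation in stably transfected CHO cells. Compounds, 15 concentrations, added after 1 h dye loading at 37 C; kinetic reading at 1 sec intervals.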

A short description of experiment [13]: cAMP Responsive Elements (CRE) small molecule agonists, cell-based qHTS assay (AID 1963590). In short, it runs like this: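 Compound exposure lasted 3 h at 37 C/5% CO2 in CRE-bla HEK 293T cells grown in assay medium with 10% dialyzed FBS and 25 mM HEPES. Reporter signal came from LiveBLAzer B/G FRET substrate, 2 h, room temperature.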
Experiment [14] can be described thus: cAMP Responsive Elements (CRE) small molecule antagonists, cell-based qHTS assay (AID 1963591; active = well fitted inhibition curve with a large enough effect in the signal ratio in the repeat runs, not every such curve was filed as active; the % refers to the signal ratio). An outline of the steps:
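Stimulation used NKH477 at a final 0.25 uM for 3 h in compound-treated CRE-bla HEK293T cells, seeded 18 h beforehand. Reporter activity was measured with LiveBLAzer B/G FRET substrate after 2 h at room temperature.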

In experiment [15] the target is Beta-2 adrenergic receptor (Homo sapiens) (UniProt P07550). The experiment in a line: Adrenergic beta2 receptor (ADRB2) small molecule antagonists, cell-based qHTS assay (AID 1963592). Also: nearly all actives have a fitted effect of over 50% in size. Also: potency is read from the fitted curve at half-maximal effect. As to activity change, negative = inhibition: series mostly up to about 92 µM. In short, it runs like this: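 Assay format: CHO-ADRB2 cells, 18-20hr seeding at 37C/5% CO2, then compound plus 1nM isoproterenol agonist mix for 0.5hr RT. Homogeneous time-resolved fluorescence cAMP detection after 1hr, expressed as 665/615 nm ratio.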

Experiment [16] has as its target D(2) dopamine receptor (Homo sapiens) (UniProt P14416). In words: Dopamine D2 receptor (DRD2) small molecule antagonists, cell-based qHTS assay (AID 1963595; active = well fitted inhibition curve with a large enough effect in the signal ratio in the repeat runs, with a control signal flat; the % refers to the signal ratio). In short, it runs like this: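 Readout: HTRF cAMP, cAMP-d2 competing with cellular cAMP for anti-cAMP cryptate, read after 1 h. Cells: DRD2-HEK293. Conditions: 0.1 mM Ro20-1724, 12 nM quinpirole, 200 nM NKH477, 30 min RT.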

Experiment [17] concerns the target Beta-2 adrenergic receptor (Homo sapiens) (UniProt P07550). In words: Adrenergic beta2 receptor (ADRB2) small molecule agonists, cell-based qHTS assay (AID 1963593).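 Also: CHO cells stably overexpressing human ADRB2.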 In short, it runs like this: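 CHO cells stably over-expressing ADRB2 were plated overnight at 37C, then dosed with compounds plus a stimulation mix containing 100uM IBMX and 25uM Ro-20-1724 for 0.5hr at room temperature. cAMP was measured by HTRF competition, 1hr.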

Experiment [18] concerns the target D(2) dopamine receptor (Homo sapiens) (UniProt P14416). In words: Dopamine D2 receptor (DRD2) small molecule agonists, cell-based qHTS assay (AID 1963594). Also: nearly all actives have a fitted effect of over 35% in size. In short, it runs like this: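 HEK293 cells stably expressing DRD2 were cultured 24 h at 37 C, then given Ro20-1724 (0.1 mM final) and compounds for 10 min at room temperature. NKH477 (200nM) was then added for 30 min. cAMP was read by HTRF.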

Experiment [19] deals with 5-hydroxytryptamine receptor 2A (Homo sapiens) (UniProt P28223). In words: 5-hydroxytryptamine receptor 2A (HTR2A) small molecule agonists, cell-based qHTS assay (AID 1963587). Also: nearly all actives have a fitted effect of over 30% in size. An outline of the steps:
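HTR2A-CHO cells, plated 18 h at 37 C/5% CO2, dye-loaded 1 h at 37 C; compounds in DMSO added by pin tool (agonist mode). Intracellular calcium flux read as kinetic fluorescence on FDSS over 2 min at 1 s intervals.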

Experiment [20] has as its target Muscarinic acetylcholine receptor M1 (Homo sapiens) (UniProt P11229). The experiment in a line: Cholinergic receptor muscarinic 1 (CHRM1) small molecule antagonists, cell-based qHTS assay (AID 1963588). Also: nearly all actives have a fitted effect of over 40% in size. An outline of the steps: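 Compounds were tested at 15 concentrations in three independent runs. Dye-loaded CHRM1-CHO cells were exposed 5 min at room temperature before stimulation by acetylcholine added at 50nM. Intracellular calcium was read kinetically on FDSS for 3 min.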

Values without a mark were called inactive. Results filed as inconclusive are left out. Active and inactive are the calls of the source. Unless noted, calls follow the shape of the full dose curve.
% is scaled to controls: 0 for no effect and ±100 for the full control effect.

Chain of Muscarinic acetylcholine receptor M1 (Homo sapiens) (P11229 whole entry, looked up): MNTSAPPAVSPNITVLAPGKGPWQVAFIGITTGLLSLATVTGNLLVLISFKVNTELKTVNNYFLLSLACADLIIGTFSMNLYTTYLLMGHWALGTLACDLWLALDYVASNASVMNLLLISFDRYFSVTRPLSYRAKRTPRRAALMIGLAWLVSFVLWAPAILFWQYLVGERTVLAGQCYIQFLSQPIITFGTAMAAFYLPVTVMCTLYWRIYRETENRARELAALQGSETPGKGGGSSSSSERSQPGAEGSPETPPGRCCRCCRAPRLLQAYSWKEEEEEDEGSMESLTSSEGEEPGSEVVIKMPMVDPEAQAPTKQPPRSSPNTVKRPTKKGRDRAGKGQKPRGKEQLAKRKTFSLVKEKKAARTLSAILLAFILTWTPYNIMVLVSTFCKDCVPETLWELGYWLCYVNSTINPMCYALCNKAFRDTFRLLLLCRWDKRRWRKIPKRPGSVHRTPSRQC
Chain of Gonadotropin-releasing hormone receptor (Homo sapiens) (P30968 whole entry, looked up): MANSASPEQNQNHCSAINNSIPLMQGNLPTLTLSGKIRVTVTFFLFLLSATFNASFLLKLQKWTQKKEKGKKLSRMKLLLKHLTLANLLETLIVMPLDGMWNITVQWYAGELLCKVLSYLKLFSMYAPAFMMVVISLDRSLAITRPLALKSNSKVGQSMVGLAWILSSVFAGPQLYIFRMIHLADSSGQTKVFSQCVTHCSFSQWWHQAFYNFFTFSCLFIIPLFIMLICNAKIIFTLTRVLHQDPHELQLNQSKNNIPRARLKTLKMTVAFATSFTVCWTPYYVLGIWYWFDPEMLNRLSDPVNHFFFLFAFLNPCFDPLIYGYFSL
Chain of 5-hydroxytryptamine receptor 2A (Homo sapiens) (P28223 whole entry, looked up): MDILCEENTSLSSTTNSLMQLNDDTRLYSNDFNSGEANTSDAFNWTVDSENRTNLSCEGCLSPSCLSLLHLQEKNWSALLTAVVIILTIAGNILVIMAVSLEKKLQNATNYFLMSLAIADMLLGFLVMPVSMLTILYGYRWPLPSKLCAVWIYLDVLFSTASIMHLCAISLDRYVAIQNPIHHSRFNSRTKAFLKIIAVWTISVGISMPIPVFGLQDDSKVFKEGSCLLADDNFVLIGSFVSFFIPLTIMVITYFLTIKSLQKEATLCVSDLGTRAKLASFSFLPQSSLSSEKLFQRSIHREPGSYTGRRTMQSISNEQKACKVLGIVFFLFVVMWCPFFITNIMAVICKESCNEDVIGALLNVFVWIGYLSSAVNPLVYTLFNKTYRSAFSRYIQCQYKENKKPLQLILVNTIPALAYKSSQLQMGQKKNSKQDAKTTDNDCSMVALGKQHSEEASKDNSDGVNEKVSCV
Chain of Beta-2 adrenergic receptor (Homo sapiens) (P07550 whole entry, looked up): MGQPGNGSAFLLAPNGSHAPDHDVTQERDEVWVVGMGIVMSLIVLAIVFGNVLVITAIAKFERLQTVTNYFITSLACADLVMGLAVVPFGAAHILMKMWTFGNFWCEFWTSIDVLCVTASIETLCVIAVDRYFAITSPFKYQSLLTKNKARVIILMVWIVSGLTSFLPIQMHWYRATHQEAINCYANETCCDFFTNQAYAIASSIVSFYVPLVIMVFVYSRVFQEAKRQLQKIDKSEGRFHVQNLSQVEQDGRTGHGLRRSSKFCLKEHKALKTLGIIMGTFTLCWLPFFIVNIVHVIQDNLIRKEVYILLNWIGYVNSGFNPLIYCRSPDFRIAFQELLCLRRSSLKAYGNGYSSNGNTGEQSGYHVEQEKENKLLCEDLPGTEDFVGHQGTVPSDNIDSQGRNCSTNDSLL
Chain of KiSS-1 receptor (Homo sapiens) (Q969F8 whole entry, looked up): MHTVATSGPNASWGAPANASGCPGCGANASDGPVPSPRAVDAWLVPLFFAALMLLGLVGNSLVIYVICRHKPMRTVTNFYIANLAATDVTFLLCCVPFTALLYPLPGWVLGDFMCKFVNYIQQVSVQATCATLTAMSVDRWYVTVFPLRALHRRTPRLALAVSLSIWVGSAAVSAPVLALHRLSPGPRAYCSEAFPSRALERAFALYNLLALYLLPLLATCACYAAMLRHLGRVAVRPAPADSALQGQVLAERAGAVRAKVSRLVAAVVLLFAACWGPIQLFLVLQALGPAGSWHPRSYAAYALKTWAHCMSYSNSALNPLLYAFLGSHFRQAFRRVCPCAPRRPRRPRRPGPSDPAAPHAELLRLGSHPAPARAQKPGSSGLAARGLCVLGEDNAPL
Chain of D(2) dopamine receptor (Homo sapiens) (P14416 whole entry, looked up): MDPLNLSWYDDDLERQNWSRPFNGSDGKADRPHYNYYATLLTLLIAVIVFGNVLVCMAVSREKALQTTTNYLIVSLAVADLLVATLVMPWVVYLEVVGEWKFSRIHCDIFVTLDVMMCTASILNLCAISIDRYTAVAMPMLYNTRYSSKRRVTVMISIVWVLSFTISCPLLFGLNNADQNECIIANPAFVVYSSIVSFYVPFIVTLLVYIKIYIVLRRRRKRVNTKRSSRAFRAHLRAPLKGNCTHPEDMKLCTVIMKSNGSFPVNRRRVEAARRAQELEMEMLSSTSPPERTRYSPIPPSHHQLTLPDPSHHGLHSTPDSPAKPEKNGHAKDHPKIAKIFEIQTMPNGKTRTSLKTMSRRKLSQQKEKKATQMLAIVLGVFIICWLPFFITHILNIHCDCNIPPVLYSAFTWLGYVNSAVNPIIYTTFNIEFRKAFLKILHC

Turning to `COc1ccccc1N1CCN(CCCNc2cc(=O)n(C)c(=O)n2C)CC1`, the Potency entry in [1], in experiment [2], in experiment [5], in [6], in experiment [7] and in [8] was “inactive” each time. Also, the Potency result in [9], in experiment [10], in experiment [11], in experiment [12], in [13] and in experiment [14] was “inactive” throughout. The Potency result in [16] was “inactive”. Further, the outcome in experiment [3] and in experiment [4] was inactive. Besides, the Potency in experiment [15] is 13.3 µM (active).

Turning to `OC(CCCN1CCCCC1)(c1ccccc1)c1ccccc1`, the Potency entry in [1], in experiment [2], in [5], in experiment [6], in experiment [7] and in experiment [8] was “inactive” in each case. Also, the Potency result in experiment [9], in [10], in experiment [13], in experiment [14], in [15] and in [17] was “inactive” each time. Also, in [18], the Potency entry was “inactive”. Further, the result in [3] and in [4] was inactive.

Regarding `CCOC(=O)Cn1c(=O)sc2cccc(Cl)c21`, the Potency result in experiment [1], in experiment [2], in experiment [5], in experiment [6], in experiment [7] and in experiment [8] was “inactive” throughout. For the same compound, the Potency result in experiment [9], in experiment [10], in experiment [11], in [19], in experiment [20] and in experiment [12] was “inactive” throughout. Besides, the Potency entry in experiment [13], in [15], in experiment [18] and in [16] was “inactive” each time. Further, the outcome in experiment [3] and in [4] was inactive.

With `O=C1c2ccccc2C(=O)c2cc(O)ccc21`, the Potency entry in [1], in [2], in experiment [5], in experiment [6], in experiment [7] and in experiment [8] was “inactive” each time. Also, the Potency entry in [9], in experiment [10], in experiment [19], in [20], in [12] and in [14] was “inactive” throughout. Also, the Potency entry in [15], in [17], in experiment [18] and in experiment [16] was “inactive” in each case. The outcome in experiment [3] and in experiment [4] was inactive.

Consider `CCCCCOC(=O)CCCC`, for which the Potency result in [1], in [2], in [5], in experiment [6], in experiment [7] and in experiment [8] was “inactive” in each case. Besides, the Potency entry in [9], in experiment [10], in experiment [11], in [19], in experiment [20] and in experiment [12] was “inactive” in each case. Moreover, the Potency entry in [13], in experiment [14], in [15], in [18] and in experiment [16] was “inactive” throughout. Besides, the result in experiment [3] and in experiment [4] was inactive.

As to `CCOC(CN1CCN(CC(C)C(=O)c2ccccc2)CC1)c1ccccc1` (configuration not stated), in experiment [1], the activity, positive = activation was 6.71% [at 19 µM]. For the same compound, in experiment [2], the activity change was -0.217% [at 11.8 µM, hits give high values]. The activation is 2.43% [at 15.8 µM] in experiment [3]; 1.41% [at 11.8 µM] in experiment [4]; -8.35% [at 13.5 µM] in experiment [5]; 1.1% [at 13.6 µM] in [6]; -3.89% [at 13.5 µM] in [10]; -20.7% [at 15.9 µM] in experiment [19]. Further, the activation was -0.405% [at 15.8 µM] in [12], -1.09% [at 19 µM] in [13] and -24.3% [at 19 µM] in [18]. For the same compound, the activity change, negative = cytotoxicity in experiment [7] was 24.1% [at 13.5 µM]; in [8], 0.0683% [at 13.5 µM]; in [9] it was 9.5% [at 13.5 µM]. The activity, negative = inhibition in experiment [20] was -8.62% [at 12.6 µM]. Moreover, the activity change, negative = inhibition in experiment [14] is 10.1% [at 18.9 µM]; in [15], 4.02% [at 19 µM]. In addition, in experiment [17], the Potency result is “inactive”.

Take `CSSc1ccoc1C`: the Potency entry in experiment [1], in [2], in experiment [5], in [6], in experiment [7] and in experiment [8] was “inactive” each time. In addition, the Potency entry in experiment [9], in experiment [10], in [11], in experiment [19], in experiment [20] and in [12] was “inactive” each time. The Potency result in [14], in [15], in [18] and in [16] was “inactive” throughout. In addition, the outcome in [3] and in [4] was inactive.
